Source: PubChem BioAssay (NCI)
This is part of a sample that, as a whole, favours compounds with a hit. Of some 83,000 tested, about 20% had one in any assay.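 Negative percent growth values reflect cell death: -40 means 40% of the cells present at the start died, and -100 means all died.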 A number with no mark means an inactive call. Calls of active or inactive are those of the source.

tested on: HCT-116 colon; experiment: NCI-60 one-dose screen, 48 h (100 = growth as untreated, 0 = no growth, -100 = all killed); details: 10 µM unless noted
Protocol: Growth inhibition of the HCT-116 human tumor cell line is measured as a screen for anti-cancer activity. Cells are grown in 96 well plates and exposed to the test compound for 48 hours. Compounds are tested at a single concentration, which is 10^-5 M for most compounds. The reported endpoint is percent growth (GI% or GIPRCNT), where numbers from 0 - 100% represent growth inhibition, and numbers from -100% - 0 represent cell death. For example, a value of 40 represents 60% growth inhibition. A value of 0 means no net growth occurred over the course of the experiment. A value of -40 indicates 40% of cells at the beginning of the experiment died by the end of the experiment. A value of -100 means all cells are dead at the end of the experiment.
NCI-60 Human Tumor Cell Lines Screen was performed using the standard one-dose NCI protocol, which is described in more detail at https://dtp.cancer.gov/discovery_development/nci-60/default.htm.
Compounds with GIPRCNT values below 10 were considered active. Activity score was based on GIPRCNT using the following formula: […]
Score is 0 for GIPRCNT values of 100 or above, 50 for GIPRCNT values of 0, and 100 for GIPRCNT values of -100.

Row | Compound | growth
1 | Cc1cc(=O)oc2cc(O)cc(O)c12 | 90.5%
2 | COc1c(C)c2c(c(O)c1C/C=C(\C)CCC(=O)O)C(=O)OC2 | 13.3%
3 | N=C(N)Sc1cccc[n+]1[O-] | 9.31% (active)
4 | CCOc1cc(F)c([N+](=O)[O-])cc1[N+](=O)[O-] | 9.26% (active)
5 | Cc1ccc(Nc2ccc(O)c3c2C(=O)c2c(O)ccc(Nc4ccc(C)cc4)c2C3=O)cc1 | 93.5%
6 | Cn1ccc(=Nc2ccc(NC(=O)c3ccc(N=c4ccn(C)c5ccc([N+](=O)[O-])cc45)cc3)cc2)cc1 | 32.6%
7 | CC(C)c1ccc(C(=O)OC2CCCC2)cc1 | 92.3%
8 | CC(C)(C)c1ccc(CCO)cc1 | 99.7%
9 | C1=C(c2ccccc2)c2ccccc2C1 | 95.8%
10 | CCN1/C(=C/C(C)=C/c2sc3ccc4ccccc4c3[n+]2CC)Sc2ccc3ccccc3c21 | -69.5% (active)
11 | N#CC1c2ccccc2C=CN1C(=O)CCCl (stereo not given) | 84.1%
12 | CC(C)Nc1ccc(Nc2ccc(NC(C)C)cc2)cc1 | 25.7%
13 | CCNc1nnnn1CC | 102%
14 | O=[N+]([O-])c1ccc(C(Br)c2ccc([N+](=O)[O-])cc2)cc1 | 21.3%
15 | CCC1CCCCN1C(=S)N/N=C(\C)c1ccccn1 (stereo not given) | 5.51% (active)
16 | O=C(CCl)N(c1ccccc1)c1ccccc1 | 111%
17 | Nc1nc2ncc(CNc3ccc(C(=O)NC(CCC(=O)NC(CCC(=O)NC(CCC(=O)NC(CCC(=O)NC(CCC(=O)O)C(=O)O)C(=O)O)C(=O)O)C(=O)O)C(=O)O)cc3)nc2c(=O)[nH]1 (stereo not given) | 103%
18 | O=[N+]([O-])c1ccc(N2CCN(Cc3ccccc3)CC2)c2c1no[n+]2[O-] | -86% (active)
19 | CCCCCCCCCCCC1N=C(N)N=C(N)N1c1cccc(Br)c1 (stereo not given) | -100% (active)
20 | Oc1cc(Cl)ccc1Cc1ccc(Cl)cc1O | 41.7%

Row | Compound | growth
21 | Cc1nn(CCO)c(C)c1N=[N+]([O-])c1c(C)nn(CCO)c1C | -81.9% (active)
22 | CCCCCCCCCCCC[n+]1ccc2ccccc2c1 | -74.7% (active)
23 | CCOc1ccc2c(c1)/C(=C\C=C\C1CC(C)C3CC(OCC)CCC3N1CC)CC(C)N2CC (stereo not given) | 10.7%
24 | Nc1ccc(Oc2ccccc2)c(Cl)c1 | 79.3%
25 | O=C(c1ccccc1)C(O)C(Br)(CBr)c1ccccc1 (stereo not given) | 57.2%
26 | S=C(SSC(=S)N1CCOCC1)N1CCOCC1 | 40.1%
27 | CCSc1nc2ccccc2o1 | 111%
28 | CN(C)c1ccc(/C=C/c2ccnc3ccccc23)cc1 | 24.8%
29 | CN=C(N)N/N=C(\C)c1ccc2c(c1)Cc1ccccc1-2 | -100% (active)
30 | O=C1C=CC(O)=CC1=P(c1ccccc1)(c1ccccc1)c1ccccc1 | 88%
31 | Cc1ccc2c(c1)sc(-c1ccc(N(C)C)cc1)[n+]2C | -8.72% (active)
32 | Cc1ccc(NC2=CC(=O)C(=O)c3ccccc32)cc1 | -26.9% (active)
33 | Nc1ccc(C(=O)/C=C/c2ccccc2)cc1 | 60.3%
34 | CC/C(=C(/CC)c1ccc(O)cc1)c1ccc(O)cc1 | 29.3%
35 | C[C@@]1(CO)[C@H](O)CC[C@@]2(C)[C@H]1CC[C@H]1C[C@@H]3C[C@@]12CC[C@@]3(O)COC(=O)CN | 33.3%
36 | OC(c1cc2ccc(C(F)(F)F)cc2c2cc(C(F)(F)F)ccc12)C1CCCCN1 (stereo not given) | -86.5% (active)
37 | CCCCCC[C@@H](O)C/C=C\CCCCCCCC(=O)OCCOC | 89.2%
38 | Cc1ccc(N2C(=O)C=CC2=O)cc1 | 101%
39 | CCOC(=O)/C(=C\c1ccc2ccccc2c1)P(=O)(OCC)OCC | 4.87% (active)
40 | C/C(=N\NC(=S)N1CC2CCC(CC2)C1)c1ccccn1 | 7.24% (active)
